Laboratory results: article PMC7862700, “An all-to-all approach to the identification of sequence-specific readers for epigenetic DNA modifications on cytosine”

Columns and labels:
Assay in all cases: DAPPL (digital affinity profiling via proximity ligation, sequencing); 10 mM Tris-HCl pH 7.5, 50 mM NaCl, 1 mM DTT, 4% glycerol, room temperature, 30 min; GST-TFs on glutathione beads, 16-mer random dsDNA library, 0.1% formaldehyde crosslink after washing; high values mean tight binding
Conditions in all cases: protein: recombinant; tags: N-terminal GST; dsDNA, one strand shown
[1] = molecular target: T1, FLI1 (Homo sapiens, UniProt Q01543 1-452)
T1 sequence: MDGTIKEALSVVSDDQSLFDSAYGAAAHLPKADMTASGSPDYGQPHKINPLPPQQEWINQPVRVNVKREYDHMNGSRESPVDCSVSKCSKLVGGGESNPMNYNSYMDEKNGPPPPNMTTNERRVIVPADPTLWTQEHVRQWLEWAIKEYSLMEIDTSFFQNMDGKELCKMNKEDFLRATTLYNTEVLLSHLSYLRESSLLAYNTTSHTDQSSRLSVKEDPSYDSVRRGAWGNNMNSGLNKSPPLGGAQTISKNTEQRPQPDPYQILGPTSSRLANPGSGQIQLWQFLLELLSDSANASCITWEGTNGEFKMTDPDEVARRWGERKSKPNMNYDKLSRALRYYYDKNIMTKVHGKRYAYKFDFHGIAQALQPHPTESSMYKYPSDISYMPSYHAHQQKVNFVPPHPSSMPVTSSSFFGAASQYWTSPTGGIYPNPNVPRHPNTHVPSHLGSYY
How it was run: (§1)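 Human transcription factors carrying a GST fusion were produced in yeast, bound to glutathione beads, tagged with DNA barcodes and pooled together with a tag-only sample. Each pool was held with 200 nmole of a random double-stranded 16-mer DNA library in Tris/NaCl/DTT/glycerol buffer for 30 min at room temperature, then washed, crosslinked in 0.1% formaldehyde, proximity-ligated with BsaI/T4 ligase (1 h, 37 °C), PCR-amplified and sequenced on an Illumina NextSeq500. Binding signal is the read frequency of each hexamer for a given factor divided by its frequency in the tag-only sample.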

[2] = molecular target: T2, ELK1 (Homo sapiens, UniProt P19419 1-428)
T2 sequence: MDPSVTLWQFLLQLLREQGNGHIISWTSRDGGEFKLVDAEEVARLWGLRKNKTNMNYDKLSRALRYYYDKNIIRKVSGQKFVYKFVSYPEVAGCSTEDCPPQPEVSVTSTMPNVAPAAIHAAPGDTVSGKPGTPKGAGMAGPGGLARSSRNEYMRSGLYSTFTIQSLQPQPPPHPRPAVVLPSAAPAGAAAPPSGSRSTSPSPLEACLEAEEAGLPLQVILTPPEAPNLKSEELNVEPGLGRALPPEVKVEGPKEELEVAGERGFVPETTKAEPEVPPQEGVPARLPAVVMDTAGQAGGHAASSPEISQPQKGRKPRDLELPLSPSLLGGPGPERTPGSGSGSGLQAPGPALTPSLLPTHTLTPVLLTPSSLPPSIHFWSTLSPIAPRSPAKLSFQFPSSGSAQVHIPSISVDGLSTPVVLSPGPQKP
How it was run: as §1

[3] = molecular target: T3, GABPA (Homo sapiens, UniProt Q06546 1-454)
T3 sequence: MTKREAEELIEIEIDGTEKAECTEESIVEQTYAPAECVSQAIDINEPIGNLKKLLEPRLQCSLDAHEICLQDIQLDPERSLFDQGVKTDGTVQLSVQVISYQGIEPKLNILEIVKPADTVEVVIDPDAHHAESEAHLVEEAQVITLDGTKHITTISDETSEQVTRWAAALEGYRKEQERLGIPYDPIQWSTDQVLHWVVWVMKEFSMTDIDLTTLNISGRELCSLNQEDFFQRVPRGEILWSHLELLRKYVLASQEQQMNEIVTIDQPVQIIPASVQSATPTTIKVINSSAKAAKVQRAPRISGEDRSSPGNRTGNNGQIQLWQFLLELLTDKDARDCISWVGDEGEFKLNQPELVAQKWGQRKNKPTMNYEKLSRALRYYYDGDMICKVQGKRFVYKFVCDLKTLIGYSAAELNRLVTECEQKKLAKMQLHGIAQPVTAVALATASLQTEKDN
How it was run: as §1

[4] = molecular target: T4, ERG (Homo sapiens, UniProt P11308 1-479)
T4 sequence: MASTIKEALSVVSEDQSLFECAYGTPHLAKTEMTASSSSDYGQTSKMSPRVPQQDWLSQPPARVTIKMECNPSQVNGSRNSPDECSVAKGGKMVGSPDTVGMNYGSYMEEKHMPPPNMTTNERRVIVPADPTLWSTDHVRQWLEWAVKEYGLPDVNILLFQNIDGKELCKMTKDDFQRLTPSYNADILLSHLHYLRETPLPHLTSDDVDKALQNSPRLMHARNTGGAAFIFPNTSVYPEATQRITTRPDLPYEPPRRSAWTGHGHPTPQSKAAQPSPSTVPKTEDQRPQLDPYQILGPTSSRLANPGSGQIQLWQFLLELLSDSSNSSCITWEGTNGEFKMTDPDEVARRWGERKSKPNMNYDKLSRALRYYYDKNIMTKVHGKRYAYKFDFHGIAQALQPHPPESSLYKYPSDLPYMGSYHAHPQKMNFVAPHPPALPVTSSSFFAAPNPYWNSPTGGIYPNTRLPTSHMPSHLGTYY
How it was run: as §1

[5] = molecular target: ELF1 (Homo sapiens, UniProt P32519 1-619)
How it was run: as §1

[6] = molecular target: T5, EHF (Homo sapiens, UniProt Q9NZC4 1-300)
T5 sequence: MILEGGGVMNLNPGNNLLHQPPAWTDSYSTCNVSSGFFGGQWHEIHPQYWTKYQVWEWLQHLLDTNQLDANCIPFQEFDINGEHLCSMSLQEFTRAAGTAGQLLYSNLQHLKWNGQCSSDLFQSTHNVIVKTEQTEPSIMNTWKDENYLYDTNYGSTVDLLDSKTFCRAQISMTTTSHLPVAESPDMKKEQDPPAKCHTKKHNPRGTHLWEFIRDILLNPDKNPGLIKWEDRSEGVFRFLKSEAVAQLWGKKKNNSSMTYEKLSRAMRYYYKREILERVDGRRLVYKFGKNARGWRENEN
How it was run: as §1

[7] = molecular target: SPI1 (Homo sapiens, UniProt P17947 1-270)
How it was run: as §1

[8] = molecular target: SPIB (Homo sapiens, UniProt Q01892 1-262)
How it was run: as §1

[9] = molecular target: T6, ELK3 (Homo sapiens, UniProt P41970 1-407)
T6 sequence: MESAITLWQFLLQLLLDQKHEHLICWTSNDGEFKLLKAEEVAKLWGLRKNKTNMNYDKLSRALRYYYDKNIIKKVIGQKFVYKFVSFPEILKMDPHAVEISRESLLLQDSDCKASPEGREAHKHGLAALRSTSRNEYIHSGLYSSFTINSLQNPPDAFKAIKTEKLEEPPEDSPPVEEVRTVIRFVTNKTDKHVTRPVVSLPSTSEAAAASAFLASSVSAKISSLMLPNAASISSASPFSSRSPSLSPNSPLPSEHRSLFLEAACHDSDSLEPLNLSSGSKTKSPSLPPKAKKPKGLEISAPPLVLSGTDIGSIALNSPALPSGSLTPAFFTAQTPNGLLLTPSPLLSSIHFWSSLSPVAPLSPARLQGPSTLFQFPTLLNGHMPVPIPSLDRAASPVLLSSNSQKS
How it was run: as §1

[10] = molecular target: T7, FEV (Homo sapiens, UniProt Q99581 1-238)
T7 sequence: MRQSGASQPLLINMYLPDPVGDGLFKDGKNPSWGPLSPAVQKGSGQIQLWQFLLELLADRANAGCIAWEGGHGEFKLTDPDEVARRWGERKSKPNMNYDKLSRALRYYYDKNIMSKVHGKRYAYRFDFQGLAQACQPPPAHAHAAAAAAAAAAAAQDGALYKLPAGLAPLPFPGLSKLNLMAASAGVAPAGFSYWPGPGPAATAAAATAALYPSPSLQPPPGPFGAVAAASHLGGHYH
How it was run: as §1

[11] = molecular target: ETV5 (Homo sapiens, UniProt P41161 1-510)
How it was run: as §1

[12] = molecular target: T8, SPIC (Homo sapiens, UniProt Q8N5J4 1-248)
T8 sequence: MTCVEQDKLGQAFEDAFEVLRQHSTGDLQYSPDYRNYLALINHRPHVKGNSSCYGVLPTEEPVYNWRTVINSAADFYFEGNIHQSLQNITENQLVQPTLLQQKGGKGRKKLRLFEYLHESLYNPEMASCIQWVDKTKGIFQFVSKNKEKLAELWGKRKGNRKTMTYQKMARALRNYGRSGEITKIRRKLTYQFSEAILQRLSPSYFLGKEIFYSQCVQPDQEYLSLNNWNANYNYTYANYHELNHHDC
How it was run: as §1

[13] = molecular target: ELF4 (Homo sapiens, UniProt Q99607 1-663)
How it was run: as §1

[14] = molecular target: ETV1 (Homo sapiens, UniProt P50549 1-477)
How it was run: as §1

[15] = molecular target: T9, ERF (Homo sapiens, UniProt P50548 1-548)
T9 sequence: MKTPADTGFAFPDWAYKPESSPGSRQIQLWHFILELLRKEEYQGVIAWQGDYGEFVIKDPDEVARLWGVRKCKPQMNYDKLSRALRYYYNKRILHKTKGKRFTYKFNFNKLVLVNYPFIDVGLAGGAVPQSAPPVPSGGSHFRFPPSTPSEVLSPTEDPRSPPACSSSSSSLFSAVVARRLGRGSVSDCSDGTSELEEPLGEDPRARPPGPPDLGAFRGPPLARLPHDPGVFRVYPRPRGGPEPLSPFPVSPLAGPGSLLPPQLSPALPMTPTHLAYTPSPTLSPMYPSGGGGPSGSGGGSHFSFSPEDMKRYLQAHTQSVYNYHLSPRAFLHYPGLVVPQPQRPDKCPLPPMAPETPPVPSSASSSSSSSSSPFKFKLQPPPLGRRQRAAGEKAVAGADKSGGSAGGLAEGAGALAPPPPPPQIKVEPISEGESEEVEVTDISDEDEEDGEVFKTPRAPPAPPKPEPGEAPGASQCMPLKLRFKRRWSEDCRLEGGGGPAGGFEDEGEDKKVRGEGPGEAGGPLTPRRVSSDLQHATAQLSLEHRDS
How it was run: as §1

[16] = molecular target: T10, ETV3L (Homo sapiens, UniProt Q6ZN32 1-361)
T10 sequence: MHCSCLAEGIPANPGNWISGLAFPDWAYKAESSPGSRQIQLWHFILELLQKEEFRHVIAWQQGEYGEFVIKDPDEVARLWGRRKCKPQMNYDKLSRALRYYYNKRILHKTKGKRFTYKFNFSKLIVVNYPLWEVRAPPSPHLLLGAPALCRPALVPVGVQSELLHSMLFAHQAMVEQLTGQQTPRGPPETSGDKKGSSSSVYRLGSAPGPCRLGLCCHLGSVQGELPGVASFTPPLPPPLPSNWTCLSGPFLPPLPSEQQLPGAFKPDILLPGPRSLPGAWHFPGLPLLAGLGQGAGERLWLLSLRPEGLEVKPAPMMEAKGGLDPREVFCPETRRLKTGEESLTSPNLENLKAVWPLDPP
How it was run: as §1

[17] = molecular target: T11, ETS2 (Homo sapiens, UniProt P15036 1-469)
T11 sequence: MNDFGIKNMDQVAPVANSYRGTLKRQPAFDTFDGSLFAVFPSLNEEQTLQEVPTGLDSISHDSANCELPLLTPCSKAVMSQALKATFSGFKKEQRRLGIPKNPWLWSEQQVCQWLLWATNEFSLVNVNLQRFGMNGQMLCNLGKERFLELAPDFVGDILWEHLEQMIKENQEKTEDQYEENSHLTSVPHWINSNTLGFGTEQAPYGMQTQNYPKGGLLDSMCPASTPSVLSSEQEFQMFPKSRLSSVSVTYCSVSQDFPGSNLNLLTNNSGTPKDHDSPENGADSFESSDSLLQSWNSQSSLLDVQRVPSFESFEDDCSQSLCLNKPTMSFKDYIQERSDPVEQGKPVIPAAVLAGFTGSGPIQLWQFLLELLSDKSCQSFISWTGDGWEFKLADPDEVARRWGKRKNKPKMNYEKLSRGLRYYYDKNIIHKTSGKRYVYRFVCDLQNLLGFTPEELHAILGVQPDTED
How it was run: as §1

[18] = molecular target: T12, ETV3 (Homo sapiens, UniProt P41162-2 1-143)
T12 sequence: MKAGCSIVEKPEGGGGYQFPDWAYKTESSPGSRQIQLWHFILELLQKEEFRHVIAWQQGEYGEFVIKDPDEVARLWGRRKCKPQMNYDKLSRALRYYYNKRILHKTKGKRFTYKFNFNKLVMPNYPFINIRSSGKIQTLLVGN
How it was run: as §1

[19] = molecular target: ETV6 (Homo sapiens, UniProt P41212 1-452)
How it was run: as §1

Chain of ELF4 (Q99607 whole entry): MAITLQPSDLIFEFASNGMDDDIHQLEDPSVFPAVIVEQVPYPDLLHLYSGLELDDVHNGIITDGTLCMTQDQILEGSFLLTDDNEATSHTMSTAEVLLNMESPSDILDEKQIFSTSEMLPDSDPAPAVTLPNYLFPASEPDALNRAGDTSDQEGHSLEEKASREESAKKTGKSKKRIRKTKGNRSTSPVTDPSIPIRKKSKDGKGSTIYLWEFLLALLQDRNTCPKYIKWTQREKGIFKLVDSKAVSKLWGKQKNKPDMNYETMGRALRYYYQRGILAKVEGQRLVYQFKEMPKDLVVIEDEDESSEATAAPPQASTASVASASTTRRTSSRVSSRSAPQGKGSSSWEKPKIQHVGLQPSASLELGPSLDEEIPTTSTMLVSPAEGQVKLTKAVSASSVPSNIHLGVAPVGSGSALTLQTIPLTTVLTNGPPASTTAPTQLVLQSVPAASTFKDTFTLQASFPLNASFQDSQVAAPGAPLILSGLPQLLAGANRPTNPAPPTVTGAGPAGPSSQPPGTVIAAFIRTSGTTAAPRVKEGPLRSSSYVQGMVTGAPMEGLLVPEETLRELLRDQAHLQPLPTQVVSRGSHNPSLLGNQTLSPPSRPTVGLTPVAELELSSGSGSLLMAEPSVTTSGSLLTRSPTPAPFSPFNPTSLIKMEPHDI
Chain of SPIB (Q01892 whole entry): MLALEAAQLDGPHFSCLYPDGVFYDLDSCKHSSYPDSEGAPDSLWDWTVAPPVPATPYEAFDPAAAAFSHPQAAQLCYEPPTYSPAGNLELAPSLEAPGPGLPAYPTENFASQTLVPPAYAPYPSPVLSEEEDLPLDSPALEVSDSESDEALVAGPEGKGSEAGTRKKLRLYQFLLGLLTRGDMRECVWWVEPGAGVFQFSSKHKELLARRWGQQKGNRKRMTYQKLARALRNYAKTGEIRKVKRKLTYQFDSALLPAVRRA
Chain of ELF1 (P32519 whole entry): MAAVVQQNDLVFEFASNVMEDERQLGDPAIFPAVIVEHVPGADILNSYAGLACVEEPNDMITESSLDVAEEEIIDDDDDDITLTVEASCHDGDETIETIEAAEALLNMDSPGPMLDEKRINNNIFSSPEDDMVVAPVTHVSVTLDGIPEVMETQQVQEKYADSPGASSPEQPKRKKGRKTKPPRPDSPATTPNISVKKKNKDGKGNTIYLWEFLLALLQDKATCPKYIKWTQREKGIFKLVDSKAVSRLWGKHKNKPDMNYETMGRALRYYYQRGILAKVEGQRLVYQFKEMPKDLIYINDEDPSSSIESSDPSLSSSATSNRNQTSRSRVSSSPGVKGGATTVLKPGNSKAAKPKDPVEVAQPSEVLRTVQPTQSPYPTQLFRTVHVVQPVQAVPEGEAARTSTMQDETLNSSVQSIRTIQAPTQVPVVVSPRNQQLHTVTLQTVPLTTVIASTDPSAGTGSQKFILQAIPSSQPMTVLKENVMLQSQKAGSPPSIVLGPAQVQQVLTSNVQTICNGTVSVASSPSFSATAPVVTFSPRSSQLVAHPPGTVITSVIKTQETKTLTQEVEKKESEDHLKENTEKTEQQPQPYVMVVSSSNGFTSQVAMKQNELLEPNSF
Chain of ETV6 (P41212 whole entry): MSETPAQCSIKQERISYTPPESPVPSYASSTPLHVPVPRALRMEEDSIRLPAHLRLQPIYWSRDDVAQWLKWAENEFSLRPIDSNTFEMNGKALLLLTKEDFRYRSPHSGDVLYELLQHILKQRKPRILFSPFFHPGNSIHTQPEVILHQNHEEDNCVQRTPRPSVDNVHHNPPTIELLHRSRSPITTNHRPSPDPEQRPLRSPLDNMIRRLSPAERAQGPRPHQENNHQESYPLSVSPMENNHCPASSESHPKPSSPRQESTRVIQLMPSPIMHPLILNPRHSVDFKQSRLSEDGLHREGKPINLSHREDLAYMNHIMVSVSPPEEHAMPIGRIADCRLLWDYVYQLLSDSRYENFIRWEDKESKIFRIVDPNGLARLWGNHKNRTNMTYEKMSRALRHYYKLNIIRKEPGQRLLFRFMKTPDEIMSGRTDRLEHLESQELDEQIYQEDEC
Chain of ETV1 (P50549 whole entry): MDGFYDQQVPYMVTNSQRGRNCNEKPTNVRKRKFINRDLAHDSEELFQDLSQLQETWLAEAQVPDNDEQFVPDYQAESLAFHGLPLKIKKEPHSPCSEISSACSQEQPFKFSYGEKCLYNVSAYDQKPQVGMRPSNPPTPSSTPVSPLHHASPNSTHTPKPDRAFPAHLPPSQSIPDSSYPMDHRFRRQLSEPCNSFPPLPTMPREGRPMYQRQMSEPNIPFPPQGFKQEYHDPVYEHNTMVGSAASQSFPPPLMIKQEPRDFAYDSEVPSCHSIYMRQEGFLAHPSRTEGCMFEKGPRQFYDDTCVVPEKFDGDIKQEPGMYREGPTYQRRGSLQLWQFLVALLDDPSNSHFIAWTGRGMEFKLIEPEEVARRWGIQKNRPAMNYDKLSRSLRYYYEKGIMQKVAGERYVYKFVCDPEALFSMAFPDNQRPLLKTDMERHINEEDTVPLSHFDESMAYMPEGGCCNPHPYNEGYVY
Chain of ETV5 (P41161 whole entry): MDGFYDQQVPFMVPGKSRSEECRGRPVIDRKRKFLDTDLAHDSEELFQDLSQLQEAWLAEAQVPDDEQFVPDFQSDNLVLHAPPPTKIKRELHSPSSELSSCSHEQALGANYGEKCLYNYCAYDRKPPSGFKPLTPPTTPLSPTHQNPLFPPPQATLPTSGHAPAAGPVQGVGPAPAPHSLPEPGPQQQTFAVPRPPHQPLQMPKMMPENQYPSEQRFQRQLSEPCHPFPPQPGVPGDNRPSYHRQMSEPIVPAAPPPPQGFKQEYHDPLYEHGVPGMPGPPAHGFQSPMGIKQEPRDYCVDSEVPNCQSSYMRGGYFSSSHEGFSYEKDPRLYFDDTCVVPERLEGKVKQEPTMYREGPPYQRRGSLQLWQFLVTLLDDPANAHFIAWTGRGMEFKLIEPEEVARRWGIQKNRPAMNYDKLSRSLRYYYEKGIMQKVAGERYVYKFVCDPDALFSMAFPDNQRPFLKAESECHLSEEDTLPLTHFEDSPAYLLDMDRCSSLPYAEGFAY

For GGAAGA, the binding signal [1] was 1.06 fold enrichment (6-mer frequency, TF over GST control), the binding signal [2] was 1.16 fold enrichment (6-mer frequency, TF over GST control) and the binding signal [3] was 1.11 fold enrichment (6-mer frequency, TF over GST control). For the same sequence, the binding signal [4] was 1.2 fold enrichment (6-mer frequency, TF over GST control), the binding signal [5] was 1.02 fold enrichment (6-mer frequency, TF over GST control) and the binding signal [6] was 1.3 fold enrichment (6-mer frequency, TF over GST control). The binding signal [7] was 1.17 fold enrichment (6-mer frequency, TF over GST control), the binding signal [8] was 1.19 fold enrichment (6-mer frequency, TF over GST control) and the binding signal [9] was 1.19 fold enrichment (6-mer frequency, TF over GST control). The binding signal [10] was 1.05 fold enrichment (6-mer frequency, TF over GST control), the binding signal [11] was 1.22 fold enrichment (6-mer frequency, TF over GST control) and the binding signal [12] was 1.08 fold enrichment (6-mer frequency, TF over GST control). The binding signal [13] was 1.06 fold enrichment (6-mer frequency, TF over GST control), the binding signal [14] was 1.2 fold enrichment (6-mer frequency, TF over GST control) and the binding signal [15] was 1.03 fold enrichment (6-mer frequency, TF over GST control). For the same sequence, the binding signal [16] was 1.14 fold enrichment (6-mer frequency, TF over GST control), the binding signal [17] was 1.18 fold enrichment (6-mer frequency, TF over GST control) and the binding signal [18] was 1.24 fold enrichment (6-mer frequency, TF over GST control). The binding signal [19] was 1.26 fold enrichment (6-mer frequency, TF over GST control).
